Results filed as inconclusive are left out. Values without a mark were called inactive. Activity calls are given as the source filed them. Calls follow the shape of the dose curve; as a rule, active = well fitted cell-killing curve with a large enough effect; inconclusive = small, poorly fitted or top-dose-only effect, or effect the other way; inactive = no such curve, though single readings can be large or run the other way.
Experiment: Quantitative High-Throughput drug screen in 47 multiple myeloma cell lines against the NCATS MIPE library collection: ARD_JJKsccE7 cell viability assay (AID 1918929;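 as to viability: 100% = DMSO-only wells and 0% = media-only wells without cells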)
Details: ARD myeloma cell line viability, CellTiter-Glo, 48 h; series mostly up to 45.8 µM; viability: at the top concentration
Summary of the method: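 qHTS of the MIPE 4.0 collection: 500 myeloma cells/well, 48 h drug exposure at 37C in 5% CO2, then CellTiter-Glo for 5 min at room temperature before luminescence reading.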
Potency is read from the fitted curve at half-maximal effect.

SMILES	Potency	viability
CCc1cc(-c2n[nH]c(C)c2-c2ccc3c(c2)OCCO3)c(O)cc1O	1.18 µM (active)	–
CCCCCCCCCCCCCC(=O)N[C@H](CO)[C@H](O)c1ccc([N+](=O)[O-])cc1	20.9 µM (active)	–
COc1ccc(CCN(C)CCCOc2ccc(S(=O)(=O)c3[nH]c4ccccc4c3C(C)C)cc2)cc1OC	–	156%
Clc1ccc(COC(Cn2ccnc2)c2ccc(Cl)cc2Cl)c(Cl)c1 (configuration not stated)	23.5 µM (active)	–
CC1(C)[C@H]2CC[C@]3(C)[C@@H](C(=O)C=C4[C@@H]5C[C@@](C)(C(=O)O)CC[C@]5(C)CC[C@]43C)[C@@]2(C)CC[C@@H]1O	–	126%
CN(C(Cc1ccc(OS(=O)(=O)c2cccc3cnccc23)cc1)C(=O)N1CCN(c2ccccc2)CC1)S(=O)(=O)c1cccc2cnccc12 (configuration not stated)	5.9 µM (active)	–
COc1cc(Cl)cn2c(-c3cccc(NC4CNC4)n3)cnc12	16.6 µM (active)	–
Nc1ncnc2c1ncn2[C@@H]1O[C@H](CO)[C@@H](O)[C@@H]1O	2.64 µM (active)	–
CO[C@H]1/C=C\O[C@@]2(C)Oc3c(C)c(O)c4c(O)c(c5c(nc6cc(C)ccn65)c4c3C2=O)NC(=O)C(C)=CC=C[C@H](C)[C@H](O)[C@@H](C)[C@@H](O)[C@@H](C)[C@H](OC(C)=O)[C@H]1C	18.7 µM (active)	–
CN1CCC[C@H]1CCO[C@](C)(c1ccccc1)c1ccc(Cl)cc1	–	106%
O=S(=O)(NCCNCC=Cc1ccc(Br)cc1)c1cccc2cnccc12	10.5 µM (active)	–
C=CC[N+]1([C@H]2C[C@H]3[C@@H]4CC[C@H]5C[C@H](O)[C@@H](N6CCOCC6)C[C@]5(C)[C@@H]4CC[C@]3(C)[C@H]2OC(C)=O)CCCC1	–	130%
CC(C)Oc1cc(Nc2nc(N[C@@H](C)c3ccc(F)cn3)ncc2Cl)[nH]n1	14.8 µM (active)	–
CO[C@@H]1C(N(C)C(=O)c2ccccc2)C[C@H]2O[C@]1(C)n1c3ccccc3c3c4c(c5c6ccccc6n2c5c31)C(=O)NC4=O (some centres not stated)	1.87 µM (active)	–
CN(C)c1nc(Cc2ccc(NC(=O)c3ccc(C(F)(F)F)cc3)cc2)nc(N(C)C)c1CC(=O)O	–	153%
CN[C@@H]1CN(c2ccc3c(=O)c(C(=O)O)cn(-c4nccs4)c3n2)C[C@@H]1OC	–	156% [at 23.2 µM]
CC(C)C[C@@H](C(=O)N[C@H](C(=O)OC1CCCC1)c1ccccc1)[C@H](O)C(=O)NO	4.69 µM (active)	–
CCC(=O)OCC(=O)[C@@]1(OC(=O)CC)[C@@H](C)C[C@@H]2[C@H]3CCC4=CC(=O)C=C[C@]4(C)[C@@]3(F)[C@@H](O)C[C@@]21C	2.09 µM (active)	–
Cc1ccc2c(c1)c1c(n2CCc2ccc(C)nc2)CCN(C)C1	–	94.9%
COc1c(C)cnc(Cn2cnc3c(Cl)nc(N)nc32)c1C	0.0418 µM (active)	–
C[C@H]1COC2=C1C(=O)C(=O)c1c2ccc2c1CCCC2(C)C	–	85.7%
OC[C@H]1O[C@@H](O[C@H]2[C@@H](O)[C@@](O)(CO)O[C@@H]2CO)[C@H](O)[C@@H](O)[C@@H]1O	–	92.6%
CC(=O)NCCC(=O)N[C@@H](CCC(N)=O)C(=O)N[C@@H](CO)C(=O)N[C@@H](CCC(N)=O)C(=O)N[C@@H](CCC(N)=O)C(=O)N[C@H](C(=O)N[C@@H](Cc1ccccc1)C(=O)N[C@]1(C)CCCCCCC=CCCC[C@@](C)(C(=O)N[C@@H](CCC(N)=O)C(=O)N[C@@H](CC(N)=O)C(N)=O)NC(=O)[C@H](CC(C)C)NC(=O)[C@H](CC(C)C)NC(=O)[C@@H](CCCNC(=N)N)NC(=O)[C@H](Cc2c[nH]c3ccccc23)NC(=O)[C@H](CC(C)C)NC(=O)[C@H](CC(N)=O)NC1=O)[C@H](C)O	–	139%
COc1ccc2c(c1)c(C1=C(c3c[nH]c4ccccc34)C(=O)NC1=O)cn2CCCN(C)C	23.5 µM (active)	–
Cc1ccc(S(=O)(=O)OCC(=O)Nc2ccc(C(=O)O)c(O)c2)cc1	–	89.6%
O=C(c1ccc(C=Cc2n[nH]c3ccccc23)cc1)N1CCNCC1	1.32 µM (active)	–

Experiment: Quantitative High-Throughput drug screen in 47 multiple myeloma cell lines against the NCATS MIPE library collection: Karpas620_DSMZ cell viability assay (AID 1918959); also: nearly all actives have a fitted effect of over 30% in size;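 as to viability (% of DMSO): 100% = DMSO-only wells and 0% = cell-free media-only wells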
Details: Karpas620 myeloma viability, CellTiter-Glo ATP luminescence, 48 h; series mostly up to 45.8 µM; viability (% of DMSO): at the top concentration
Summary of the method: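 Primary qHTS used for cherry-picking: cells at 500/well, library compounds for 48 h (37C, 5% CO2), luminescent ATP assay.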

SMILES	Potency	viability (% of DMSO)
CCc1cc(-c2n[nH]c(C)c2-c2ccc3c(c2)OCCO3)c(O)cc1O	14.8 µM (active)	–
CCCCCCCCCCCCCC(=O)N[C@H](CO)[C@H](O)c1ccc([N+](=O)[O-])cc1	16.6 µM (active)	–
COc1ccc(CCN(C)CCCOc2ccc(S(=O)(=O)c3[nH]c4ccccc4c3C(C)C)cc2)cc1OC	–	125%
Clc1ccc(COC(Cn2ccnc2)c2ccc(Cl)cc2Cl)c(Cl)c1 (configuration not stated)	20.9 µM (active)	–
CC1(C)[C@H]2CC[C@]3(C)[C@@H](C(=O)C=C4[C@@H]5C[C@@](C)(C(=O)O)CC[C@]5(C)CC[C@]43C)[C@@]2(C)CC[C@@H]1O	–	108%
COc1cc2nc(-c3cc(F)ccc3O)nc(N[C@@H]3CNC[C@@H]3C(C)(C)O)c2cc1OC	6.62 µM (active)	–
Nc1ncnc2c1ncn2[C@@H]1O[C@H](CO)[C@@H](O)[C@@H]1O	5.26 µM (active)	–
C=C[C@@H]1CN2CCC1C[C@@H]2C(O)c1ccnc2ccc(OC)cc12 (some centres not stated)	–	107%
CO[C@H]1/C=C\O[C@@]2(C)Oc3c(C)c(O)c4c(O)c(c5c(nc6cc(C)ccn65)c4c3C2=O)NC(=O)C(C)=CC=C[C@H](C)[C@H](O)[C@@H](C)[C@@H](O)[C@@H](C)[C@H](OC(C)=O)[C@H]1C	18.7 µM (active)	–
OC[C@H]1O[C@@H](Oc2ccc(O)cc2)[C@H](O)[C@@H](O)[C@H]1O	–	103%
O=S(=O)(NCCNCC=Cc1ccc(Br)cc1)c1cccc2cnccc12	20.9 µM (active)	–
C=CC[N+]1([C@H]2C[C@H]3[C@@H]4CC[C@H]5C[C@H](O)[C@@H](N6CCOCC6)C[C@]5(C)[C@@H]4CC[C@]3(C)[C@H]2OC(C)=O)CCCC1	–	120%
C=CCc1cccc(C=NNC(=O)CN2CCN(Cc3ccccc3)CC2)c1O	9.35 µM (active)	–
CO[C@@H]1C(N(C)C(=O)c2ccccc2)C[C@H]2O[C@]1(C)n1c3ccccc3c3c4c(c5c6ccccc6n2c5c31)C(=O)NC4=O (some centres not stated)	–	71.7%
CN(C)c1nc(Cc2ccc(NC(=O)c3ccc(C(F)(F)F)cc3)cc2)nc(N(C)C)c1CC(=O)O	–	99.1%
CN[C@@H]1CN(c2ccc3c(=O)c(C(=O)O)cn(-c4nccs4)c3n2)C[C@@H]1OC	–	113% [at 23.2 µM]
CC(C)C[C@@H](C(=O)N[C@H](C(=O)OC1CCCC1)c1ccccc1)[C@H](O)C(=O)NO	5.26 µM (active)	–
CCC(=O)OCC(=O)[C@@]1(OC(=O)CC)[C@@H](C)C[C@@H]2[C@H]3CCC4=CC(=O)C=C[C@]4(C)[C@@]3(F)[C@@H](O)C[C@@]21C	2.35 µM (active)	–
Cc1ccc2c(c1)c1c(n2CCc2ccc(C)nc2)CCN(C)C1	–	95.8%
CC(=O)NCCC(=O)N[C@@H](CCC(N)=O)C(=O)N[C@@H](CO)C(=O)N[C@@H](CCC(N)=O)C(=O)N[C@@H](CCC(N)=O)C(=O)N[C@H](C(=O)N[C@@H](Cc1ccccc1)C(=O)N[C@]1(C)CCCCCCC=CCCC[C@@](C)(C(=O)N[C@@H](CCC(N)=O)C(=O)N[C@@H](CC(N)=O)C(N)=O)NC(=O)[C@H](CC(C)C)NC(=O)[C@H](CC(C)C)NC(=O)[C@@H](CCCNC(=N)N)NC(=O)[C@H](Cc2c[nH]c3ccccc23)NC(=O)[C@H](CC(C)C)NC(=O)[C@H](CC(N)=O)NC1=O)[C@H](C)O	–	130%
C[C@@H]1[C@H](O)[C@@H](C)C=CC=CC=CC=CC=CC=CC=C[C@H](O[C@@H]2O[C@H](C)[C@H](O)[C@H](N)[C@@H]2O)C[C@@H]2O[C@](O)(C[C@@H](O)C[C@@H](O)[C@H](O)CC[C@@H](O)C[C@@H](O)CC(=O)O[C@H]1C)C[C@H](O)[C@@H]2C(=O)O	–	103%

— PubChem BioAssay (NCATS)
